Bioassay records from PubChem BioAssay.
D1 agonist – human D1 receptor agonism; P21728; HEK293 T-REx D1 cells, calcium flux, agonist mode; activation, % at 2 µM; actives 1% (n = 360,000); also: 0% is about no effect
Target sequence (P21728 whole entry, looked up): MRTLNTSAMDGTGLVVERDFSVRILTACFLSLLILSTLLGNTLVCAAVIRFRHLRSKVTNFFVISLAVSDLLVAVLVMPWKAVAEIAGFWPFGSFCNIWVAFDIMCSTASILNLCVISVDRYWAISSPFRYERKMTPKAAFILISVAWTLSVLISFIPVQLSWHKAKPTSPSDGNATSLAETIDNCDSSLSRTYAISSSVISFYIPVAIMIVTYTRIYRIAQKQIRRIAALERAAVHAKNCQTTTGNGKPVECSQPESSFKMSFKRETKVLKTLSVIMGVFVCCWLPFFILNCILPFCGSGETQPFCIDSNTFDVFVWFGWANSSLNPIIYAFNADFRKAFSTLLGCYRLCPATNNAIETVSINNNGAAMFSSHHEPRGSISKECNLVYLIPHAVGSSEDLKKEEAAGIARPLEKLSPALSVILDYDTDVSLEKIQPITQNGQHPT
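Tetracycline-induced HEK293 TREx D1 cells, force-coupled to calcium signalling, were dye-loaded with a no-wash calcium kit. Compound was pin-added after a 10 s baseline. Fluorescence was read kinetically at 1 cycle/s for 180 s, with calcium rises flagged as agonism.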
TRHR ag – activates the human TRH receptor | TRHR cells, calcium flux fluo-8, FDSS agonist mode | activation, % at 2 µM | actives 0.18% (n = 360,000) | AID 493084; also: 0% is about no effect
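Agonist-mode FDSS calcium read (Ex 480/Em 530, 1 s cycles) in 1536-well TRHR cells with fluo-8 dye, after 10-cycle baseline and 23 nL compound addition; TRH at EC20 (10 nM final) added afterwards for the enhancer phase.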
D1 antag – antagonists of human D1 dopamine receptor; actives 3.2% (n = 360,000); AID 504652; HEK293 TREx D1 cells, calcium flux, dopamine EC80; hits give low values; activity change, negative = inhibition, % at 10 µM; P21728; in the data active = activity change below about -30%; also: % is scaled to controls: 0 for no effect and ±100 for the full control effect
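Compound effects on dopamine-evoked calcium signalling were measured in tetracycline-induced HEK293 Trex D1 cells. Dopamine at EC80 followed a 180 s compound pre-read, and fluorescence was tracked kinetically for 180 s more.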
TRHR enhancer – TRH receptor (human) allosteric enhancement; P34981; TRHR cells, fluo-8 calcium fluorescence, EC20 TRH enhancement; enhancement, % at 2 µM; actives 0.66% (n = 360,000); AID 493056; in the data active = enhancement above about 30%; also: 0% is about no effect
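Enhancer read-out: after compound pinning and an initial kinetic agonist-mode read, an EC20 of TRH (10 nM final) was injected and fluo-8 calcium signal (Ex 480/Em 530) followed at 1 s/cycle for 100 cycles in TRHR-expressing cells.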
D1 potentiator – human D1 dopamine receptor positive modulation. P21728. HEK293 TREx D1 cells, calcium flux, dopamine EC20 potentiation. potentiation, % at 10 µM. actives 0.036% (n = 360,000); in the data active = potentiation above about 30%; also: 0% is about no effect
Epigenetic reg – regulators of epigenetic silencing causing reporter derepression in mouse cells; murine LDR cells, GFP reporter derepression, 30 h; Potency, µM (doses to about 53.9 µM), for the others: top-dose GFP activation, actives largely listed as activators; actives 0.2% (n = 280,000); AID 1865; active = well fitted activation curve with a large enough effect; inconclusive = small, poorly fitted or top-dose-only effect; also: potency is read from the fitted curve at half-maximal effect; % of control where 0% means no effect; nearly all actives have a fitted effect of over 60% in size
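Readout is the number of GFP-expressing murine LDR cells, counted by cytometry following washing. Cells were treated with compound for 30 h at 37 C; the stably integrated CMV-GFP locus is normally silent.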
Starred values were filed as active, the others as inactive; ? = inconclusive; · = no result shown. This is a sample that favours compounds with a hit; in the whole collection about 4.6% have one here. Rule as the data show it, unless noted: active = activation above about 30%; inactive = the rest.

SMILES	D1 agonist	TRHR ag	D1 antag	TRHR enhancer	D1 potentiator	Epigenetic reg
CC1=C(C(=O)OCC(Cl)(Cl)Cl)N2C(=O)C(NC(=O)Cc3ccccc3)C2SC1 (centres undefined)	26	-1	-34*	4	-10	-2%
O=[N+]([O-])c1ccc(O)c(/C=N/NC(=S)Nc2ccc(Cl)cc2Cl)c1	12	1	-40*	-14	-12	-2%
Cc1ccc2c(c1)c1c(c(=O)n(-c3cccc(Cl)c3)c(=O)n1CC(=O)c1ccc(Cl)cc1)n2C	7	-1	-1	5	0	0%
O=C(NCc1ccc(F)cc1)c1cc2c(=O)n3ccccc3nc2s1	14	-1	5	5	1	-1%
CC1(C)C(C=C(Cl)Cl)C1C(=O)Nc1ccc([N+](=O)[O-])cc1 (centres undefined)	6	1	-31*	-6	-7	11%
COc1ccc(-c2nc(=S)c3ccc4ccccc4c3[nH]2)cc1	4	0	-68*	3	-12	9%
Cc1ccc(C)c(NC(=S)Nc2cccnc2)c1	0	0	0	25	-2	-2%
O=C(O)CCc1nc2ccccc2n(CCc2ccccc2)c1=O	1	0	-14	2	-1	4%
Cc1ccccc1CNC(=O)Cc1csc2ccccc12	-1	-1	1	-4	-3	-2%
Cc1ccc(C)c(Nc2ncnc3c2cnn3-c2ccc(F)cc2)c1	-1	1	-16	-3	0	8%
CC1=C(C(=O)Nc2cc(Cl)ccc2C)C2(CCCCC2)OC1=O	32*	0	15	7	1	0%
C/C=C/c1ccc(OC)c(OC(C)=O)c1	1	0	-76*	-5	-6	0%
Cc1ccc2[nH]c(-c3ccccc3)cc(=O)c2c1	-1	0	-18	-2	-5	0%
O=C(CSCc1ccc(Cl)cc1)Nc1cccc(C(=O)O)c1	1	1	-4	38*	4	·
COc1cc(NC(=O)c2ccc(F)cc2)ccc1NC(=O)c1cc2ccccc2o1	1	0	-33*	6	-9	·
Cc1ccc(OCCCC(=O)N2CCN(S(=O)(=O)c3cccc(F)c3)CC2)cc1	6	-1	-33*	5	-4	·
COC(=O)[C@@H]1C[C@@]2(O)[C@@H](O)[C@@H](O)[C@@H](O)C[C@H]2N1CC1CCCCC1	13	0	-56*	7	0	2%
CC(C)(C)c1cc[n+](-c2[nH]c(=O)sc2/C=N/NC([S-])=Nc2ccccc2)cc1	91*	18	4	1	-2	-1%
C=CCN=C1N[C@@H](c2ccccc2)C(C(=O)OC)=C(C)N1CC	1	0	-9	-2	-1	·
CCCOc1ccc(/C=C/C(=O)Nc2sc(C)c(C)c2C(=O)OCC)cc1OC	1	0	-13	0	1	1%
CC(C)n1c(=O)c2oc3ccccc3c2n(CC(=O)Nc2ccccc2Cl)c1=O	6	1	17	-1	1	14%
COc1ccc(CC(=O)Nc2ccc(NC(=O)c3ccccc3F)cc2)cc1	54*	3	-7	-2	-4	-1%
CC1(OC(=O)C2CCCC2)C(=O)C=C2C=C(c3ccsc3)N(CC3CC3)C=C2C1=O (centres undefined)	8	0	-33*	8	-3	-1%
CC(=O)Nc1ccc(Cl)c(C(N)=O)c1	5	0	1	0	10	2%
Cc1ccc(Nc2ccc(C(N)=O)cc2[N+](=O)[O-])cc1C	1	-2	-53*	3	-12	-3%
O=C(CCCCn1c(=O)c2ccccc2n(Cc2cccc(F)c2)c1=O)NCCc1ccccc1	3	2	-4	-6	2	-2%
Cc1ccc(NC(=O)C2CCN(C(=O)c3ccccc3C)CC2)cc1	0	0	-44*	4	0	-1%
CCc1ccc(CNC(=O)c2cccc(-n3cnc4cccnc43)c2C)cc1	1	-1	-13	-4	-2	1%
